Only some compounds are listed: those with a hit (about 8.6% of all), similar ones and a draw of the others.
Lassa entry: qHTS for Inhibitors of binding or entry into cells for Lassa Virus | 18,000 compounds, 4.1% hits | AID 720533, 2013 | Potency, µM (titrated, usually from 49.2 µM), without a hit: top-dose activity change, negative = inhibition, usual class: inhibitors | Lassa virus pseudotyped entry inhibition, cell-based qHTS
Marburg entry: qHTS for Inhibitors of binding or entry into cells for Marburg Virus; Potency, µM (series often up to 49.2 µM), without a hit: top-dose activity change, negative = inhibition, hits mostly inhibitors; 18,000 compounds, 6.5% hits; AID 720532, 2013; Marburg virus pseudotype entry/binding inhibition, cell-based
Active calls of the source: *; ? = inconclusive; · = not tested or not shown; ! = a repeat was not active; [ ] = dose if it differs, or a comment. Calls follow the shape of the full dose curve; tested in HEK293 cells. % is scaled to controls: 0 for no effect and ±100 for the full control effect; potency is read from the fitted curve at half-maximal effect.

SMILES	Lassa entry	Marburg entry
C[C@H]1CN(CCc2ccccc2)C(=O)[C@H]1CC(=O)Nc1ccc(Br)cc1	·	-8.1%
CC(C(O)c1ccccc1)N(C)CCOC(c1ccccc1)c1ccccc1 (stereo unspecified)	14.1µM*	8.91µM*
CCOC(=O)OC[C@H]1O[C@H](C#Cc2ccc(F)cc2F)C=C[C@H]1OC(=O)OCC	1.1%[8.59 µM]	-14.6%[8.59 µM]
COc1cccc([C@H]2Oc3ccc(OC)cc3C(=NO[C@@H](C)CN3CCCCc4nc(C)c(C)cc43)[C@H]2O)c1	-16.0%[8.59 µM]	-16.9%[8.59 µM]
CSC[C@H]1CN(c2ccc(Br)cc2)C(=O)[C@H]1CC(=O)Nc1ccc(Br)cc1	-27.7%	-25.7%
Nc1nc(NCC2CCC(CNS(=O)(=O)c3cccc4ccccc34)CC2)nc2ccccc12 (stereo unspecified)	?	11.2µM*
CN(Cc1cc(Br)cc(Br)c1N)C1CCCCC1	28.2µM*	?
C[C@H]1CN(c2ccc(Br)cc2)C(=O)[C@H]1CC(=O)Nc1ccccc1	9.5%	24.0%
COc1cc2c(Nc3ccc(Br)cc3F)ncnc2cc1OCC1CCN(C)CC1	22.4µM*	7.08µM*
C#CC[C@@]1(C(=O)OC)C=C[C@@H](C)[C@H](c2ccccc2Br)N1C(=O)C(F)(F)F	12.5%[8.59 µM]	-2.1%[8.59 µM]
CCCCCCCCNS(=O)(=O)CCNCCc1ccccc1	4.3%	-10.5%
C=CCOC(=O)N[C@H](c1cccc(OC)c1)[C@H](C)C=CCC(=O)OC	·	14.5%[8.59 µM]
CC[C@]1(O)CC(O[C@@H]2CC(N(C)C)C(O)C(C)O2)c2c(cc3c(c2O)C(=O)c2c(O)ccc(O)c2C3=O)C1C(=O)OC (stereo partly specified)	-2.7%	?
Oc1cc2c(cc1O)[C@@H]1c3ccc(O)c(O)c3OC[C@]1(O)C2	-19.8%	5.62µM*
CCN(CCCc1ccccc1)CCCc1ccccc1	?	8.91µM*
COC[C@H]([C@@H](O)[C@@H](O)C(=O)NCC[C@@H](C)c1nc(/C=C/C[C@H]2OC3(C[C@H](O)[C@H]2C)OC([C@@H](C[C@@H](O)[C@@H](C)[C@@H](O)[C@@H](C)/C=C(C)/C(C)=C/C=C/C(C)=C\C#N)OC)[C@@H](OP(=O)(O)O)C3(C)C)co1)N(C)C (stereo partly specified)	70.8µM*	0.112µM*
CCC1(C2CCN(Cc3ccccc3Cl)CC2)NC(=O)N(CC2COc3ccccc3O2)C1=O (stereo unspecified)	-8.9%	?
O=[S+]1([O-])C[C@@H](N2CC[C@@H](O)C2)[C@@H](COCc2ccccc2)N1	5.6%	23.2%
Clc1ccccc1-c1nc(N2CCNCC2)c2ccccc2n1	-12.5%	?
CCn1c(-c2nonc2N)nc2ccccc21	18.6%	?
OC/C=C/c1ccccc1	-13.1%	7.8%
COCCN1C(=O)NC(c2cccc(F)c2)C(C(C)=O)=C1C (stereo unspecified)	4.6%[8.59 µM]	-6.0%[8.59 µM]
CCCCC#C[C@@H]1C=C[C@H](Oc2ccc(C(=O)OC)cc2)[C@@H](COC(=O)OCC)O1	6.4%[8.59 µM]	16.2%[8.59 µM]
O=C(NCCN1Cc2ccccc2OC(c2ccsc2)C1)c1cncs1 (stereo unspecified)	-15.1%	-9.2%
Cc1ccc(S(=O)(=O)N2CCC(=O)N([C@H](COCc3cccc(C(F)(F)F)c3)C(C)C)CC2)cc1	-2.9%	?
SMILES	Lassa entry	Marburg entry
C[C@H]1CC[C@H]2C(=O)N[C@H](Cc3ccccc3)C(=O)N2[C@H]1c1ccccc1	9.1%[8.59 µM]	-17.3%[8.59 µM]
C[C@]12O[C@H](C[C@]1(O)CO)n1c3ccccc3c3c4c(c5c6ccccc6n2c5c31)CNC4=O	11.2µM*	1µM*
CCc1nn2ncccc2c1-c1ccnc(NC2CC2)n1	·	-14.3%
Cc1cnc(SCc2ccccn2)nc1C1CCCN(C(=O)c2scc3c2CCCC3)C1 (stereo unspecified)	?	10µM*
O=C(/C=C/c1ccc(O)c(O)c1)c1ccc(O[C@@H]2O[C@H](CO)[C@@H](O)[C@H](O)[C@H]2O)c(O)c1O	1.7%	3.16µM*
O=C(C1CCCCC1)N1C[C@@H](n2cc(-c3ccc(F)cc3)nn2)[C@@H](O)C[C@@H]1c1ccccc1	·	-40.9%
Cc1cccc(CNc2cc(-c3ccccc3CN(C)C)ncn2)c1	-4.4%	6.31µM*
COC[C@H]1O[C@@H](c2c(OC)cc(OC)cc2OC)[C@H](OC)[C@@H](OC)[C@H]1OC	2.6%[8.59 µM]	-10.3%[8.59 µM]
C[C@@H]1CC2=CCCC2[C@]2(O1)C(=O)N(Cc1ccc(Br)cc1)c1cccc(Br)c12 (stereo partly specified)	·	-25.3%[8.59 µM]
CCC(=O)c1ccc2c(c1)N(CCCN(C)C)c1ccccc1S2	31.6µM*	22.4µM*
O=C(O)c1cc2ccccc2[nH]1	-0.1%	3.5%
COc1cc2c(cc1OC)[C@@H]1O[C@](CCCCN3C(=O)c4ccccc4C3=O)(C2)OC2=C1C(=O)CCC2	·	-17.1%[8.59 µM]
Cn1cc(C=C2C(=O)Nc3cccnc32)c2ccccc21	-23.1%	9.8%
CCOC(=O)NN=C1C[C@@H](O)[C@@H](O)[C@@H]2[C@H]3C(=O)N(C4CCCCC4)C(=O)[C@@H]3CC[C@@H]12	·	-24.9%[8.59 µM]
CC1(C)CN(CCc2ccccc2)C(=O)[C@@H]1CC(=O)Nc1ccccc1	20.0%	3.6%
C=CC[C@@H]1C=C(C(=O)OC)N(C(=O)C(F)(F)F)[C@@H](c2ccccc2Br)[C@@H]1C	2.9%[8.59 µM]	9.1%[8.59 µM]
Cn1cnc2c(NCc3ccccc3)nc(NCCO)nc21	-1.5%	2.5%
C[C@@]12CC[C@H](O)C[C@@H]1CC[C@H]1[C@H]2CC[C@@]2(C)[C@@H](C3=CC(=O)OC3)CC[C@]12O	0.891µM*	1µM*
CCOC(=O)C1(c2ccccc2)CCN(CCC(C#N)(c2ccccc2)c2ccccc2)CC1	7.94µM*	2.51µM*
CCCCCCCCCCCCCCCC(=O)O	3.8%	3.3%
O=C1N=c2ccc(N=Cc3c(O)[nH]c4ccccc34)cc2=N1	11.7%	15.9%
FC(F)(F)c1cccc(C2=CCN(CCc3ccc4ccccc4c3)CC2)c1	-1.1%	-0.5%
CN(C)CCOc1ccccc1Cc1ccccc1 (tested in a mixture with another compound)	-24.2%	?
CCN1CCCC1CNC(=O)c1cc(S(N)(=O)=O)ccc1OC (stereo unspecified)	16.6%	3.4%
O=S(=O)(N[C@@H](CO)Cc1ccccc1)c1ccc(Br)cc1F	10.0%	22.3%
C[C@@H]1O[C@@H](O[C@@H]2C=C3CC[C@@H]4[C@H](CC[C@]5(C)[C@@H](c6ccc(=O)oc6)CC[C@]45O)[C@@]3(C)CC2)[C@H](O)[C@H](O)[C@H]1O	1µM*	?
Cc1cc(C)c2c(CN(C)Cc3ccccc3)cc(=O)oc2c1	?	2.23µM*
COC(=O)C(C(C)=O)[C@@H](NC(=O)NCc1ccccc1)c1ccccc1 (stereo partly specified)	15.2%[8.59 µM]	25.3%[8.59 µM]

Bioassay records deposited in PubChem BioAssay by National Center for Advancing Translational Sciences (NCATS).
